Experimental data from the supplement of paper PMC9262897, “Low-cost anti-mycobacterial drug discovery using engineered E. coli” (Nature Communications, 2022).
Where a name gives a salt, the structure may show the parent alone. ± gives the standard deviation of the averaged measurements.

Tests used:
Assay in all cases: growth (OD600 after 10 h); higher = more growth (less inhibition)
[1] = system: E. coli TESEC Alr+ wild-type control; conditions: compound 0.1 mM; raw OD600 reference: median of DMSO wells 0.241, cell-free background 0.041
Experimental: (§1)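 TESEC Mtb Alr E. coli, or the Alr+ wild-type control, in 384-well plates with Prestwick library compounds at 0.1 mM and 1% DMSO, across arabinose induction levels of 1E3 to 1E7 nM. Growth is read as OD600 after 10 h at 37 °C in triplicate biological replicates.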

[2] = system: E. coli TESEC Mtb Alr; conditions: compound 0.1 mM
Experimental: as §1

[3] = system: E. coli TESEC Mtb Asd; conditions: compound 0.1 mM
Experimental: (§2)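 TESEC E. coli strains in which the native enzyme is deleted and replaced by arabinose-inducible Mtb Asd, DapB, CysH or TrpD, each grown in its selective medium. Strains were screened against the Prestwick library at 0.1 mM and 1% DMSO in 384-well format at low and high arabinose induction. Growth is read as OD600 after 10 h in triplicate.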

[4] = system: E. coli TESEC Mtb DapB; conditions: compound 0.1 mM
Experimental: as §2

[5] = system: E. coli TESEC Mtb Alr; conditions: compound 0.1 mM; remark: listed apart in the source
Experimental: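 TESEC Mtb Alr E. coli (ΔaraC ΔtolC ΔentC Δalr ΔdadX, arabinose-inducible Mtb Alr) or the Alr+ wild-type control strain, grown in defined M9-fructose medium without D-alanine in 96-well plates with Prestwick library compounds at 0.1 mM and 1% DMSO. Low Alr induction is 0.1 µM arabinose and high induction is 10 mM arabinose.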

[6] = arabinose 1000 nM, raw OD600 reference: median of DMSO wells 0.294, cell-free background 0.041
[7] = arabinose 10000 nM, raw OD600 reference: median of DMSO wells 0.264, cell-free background 0.041
[8] = arabinose 100000 nM, raw OD600 reference: median of DMSO wells 0.201, cell-free background 0.041
[9] = arabinose 1000000 nM, raw OD600 reference: median of DMSO wells 0.193, cell-free background 0.041
[10] = arabinose 10000000 nM, raw OD600 reference: median of DMSO wells 0.146, cell-free background 0.041
[11] = arabinose induction (level): High, raw OD600 reference: median of DMSO wells 0.331, cell-free background 0.041
[12] = arabinose induction (level): Low, raw OD600 reference: median of DMSO wells 0.417, cell-free background 0.041
[13] = arabinose induction (level): High, raw OD600 reference: median of DMSO wells […], cell-free background 0.041
[14] = arabinose induction (level): Low, raw OD600 reference: median of DMSO wells 0.227, cell-free background 0.041
[15] = arabinose 100 nM, raw OD600 reference: median of DMSO wells 0.413, cell-free background 0.052
[16] = arabinose 10000000 nM, raw OD600 reference: median of DMSO wells […], cell-free background 0.052

C[C@H]1O[C@H](O[C@H]2[C@H](O)[C@@H](O)[C@@H](O[C@@H]([C@H](O)[C@@H](O)C=O)[C@H](O)CO)O[C@@H]2CO)[C@H](O)[C@@H](O)[C@@H]1N[C@H]1C=C(CO)[C@@H](O)[C@H](O)[C@H]1O [Acarbose]
growth [1]: 0.261 ± 0.0036
growth [2, 6]: 0.313 ± 0.0078
growth [2, 7]: 0.25 ± 0.005
growth [2, 8]: 0.244 ± 0.0037
growth [2, 9]: 0.182 ± 0.0045
growth [2, 10]: 0.145 ± 0.013
growth [3, 11]: 0.322 ± 0.026
growth [3, 12]: 0.476 ± 0.036
growth [4, 13]: 0.196 ± 0.018
growth [4, 14]: 0.236 ± 0.037
growth [5, 15]: 0.396 ± 0.013
growth [5, 16]: 0.3792 ± 0.0032

Cc1cc(NC(=O)C2=C(O)c3ccccc3S(=O)(=O)N2C)no1 [Isoxicam]
growth [1]: 0.25 ± 0.0032
growth [2, 6]: 0.255 ± 0.038
growth [2, 7]: 0.26 ± 0.0052
growth [2, 8]: 0.184 ± 0.033
growth [2, 9]: 0.184 ± 0.0038
growth [2, 10]: 0.135 ± 0.0033
growth [3, 11]: 0.252 ± 0.022
growth [3, 12]: 0.395 ± 0.081
growth [4, 13]: 0.199 ± 0.0028
growth [4, 14]: 0.216 ± 0.034
growth [5, 15]: 0.412 ± 0.015
growth [5, 16]: 0.299 ± 0.037

CO[C@@]1(NC(=O)Cc2cccs2)C(=O)N2C(C(=O)O)=C(COC(N)=O)CS[C@@H]21 [Cefoxitin sodium salt]
growth [1]: 0.0397 ± 0.00092
growth [2, 6]: 0.0385 ± 0.0017
growth [2, 7]: 0.0398 ± 0.0004
growth [2, 8]: 0.0383 ± 0.0013
growth [2, 9]: 0.03983 ± 0.00029
growth [2, 10]: 0.0389 ± 0.00036
growth [3, 11]: 0.0597 ± 0.0059
growth [3, 12]: 0.0593 ± 0.014
growth [4, 13]: 0.0512 ± 0.0019
growth [4, 14]: 0.0492 ± 0.0059
growth [5, 15]: 0.0456 ± 0.00026
growth [5, 16]: 0.052 ± 0.0013

CCN(CCCCOC(=O)c1ccc(OC)c(OC)c1)C(C)Cc1ccc(OC)cc1 (stereo not given) [Mebeverine hydrochloride]
growth [1]: 0.157 ± 0.004
growth [2, 6]: 0.231 ± 0.0024
growth [2, 7]: 0.243 ± 0.0072
growth [2, 8]: 0.18 ± 0.0066
growth [2, 9]: 0.125 ± 0.0057
growth [2, 10]: 0.165 ± 0.0094
growth [3, 11]: 0.197 ± 0.026
growth [3, 12]: 0.396 ± 0.046
growth [4, 13]: 0.166 ± 0.012
growth [4, 14]: 0.252 ± 0.032
growth [5, 15]: 0.4063 ± 0.003
growth [5, 16]: 0.311 ± 0.0053

CC(C(=O)O)c1ccc2c(c1)Cc1cccnc1O2 (stereo not given) [Pranoprofen]
growth [1]: 0.238 ± 0.0049
growth [2, 6]: 0.302 ± 0.013
growth [2, 7]: 0.271 ± 0.0097
growth [2, 8]: 0.192 ± 0.016
growth [2, 9]: 0.193 ± 0.0053
growth [2, 10]: 0.133 ± 0.0031
growth [3, 11]: 0.315 ± 0.03
growth [3, 12]: 0.367 ± 0.0097
growth [4, 13]: 0.192 ± 0.008
growth [4, 14]: 0.198 ± 0.013
growth [5, 15]: 0.415 ± 0.0046
growth [5, 16]: 0.316 ± 0.012
